The list is not random: actives were taken first. Their share in the collection is about 21%.
SARS PLP yeast – inhibitors of SARS-CoV papain-like protease in yeast; S. cerevisiae expressing SARS-CoV PLpro, growth rescue; Potency, µM (doses to about 32.9 µM), without a hit: at the top dose activity, positive = growth rescue, actives largely listed as activators; AID 485353; hit rate 0.19% among 330,000; calls by dose curve; also: potency is read from the fitted curve at half-maximal effect; 0% is about no effect; nearly all actives have a fitted effect of over 55% in size
Pf growth 96h – inhibits malaria parasite growth, 96 h | P. falciparum luciferase reporter growth, 96 h | Potency, µM (highest dose often 28.7 µM), for the others: top-dose activity change, negative = inhibition, most hits filed as inhibitors | hit rate 6.9% among 320,000; also: potency is read from the fitted curve at half-maximal effect; % is scaled to controls: 0 for no effect and ±100 for the full control effect
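Infected RBCs, 2% Hct / 0.05% parasitemia final; luciferase-reporter P. falciparum; cpd 96 h, 37 C, 5% CO2; luciferase detection reagent; luminescence.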
Shiga toxin inh – Shiga toxin inhibition; hit rate 9.2% among 290,000; Vero cells, Shiga toxin protein synthesis inhibition reporter; inhibition, % at 38.7 µM; in the data active = inhibition mostly above about 28%, no sharp cut-off; inactive = mostly below about 43%; also: 0% is about no effect
NS1 inh – influenza NS1 inhibition; Potency, µM (doses to about 46.1 µM), without a hit: top-dose activity, positive = more growth; hit rate 0.4% among 270,000; calls by dose curve; also: potency is read from the fitted curve at half-maximal effect; actives are rising curves; nearly all actives have a fitted effect of over 50% in size
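Read-out: OD600 growth recovery of NS1-expressing budding yeast. Cells grown overnight at 30C in -URA glucose medium, washed, resuspended and diluted 1:100 in 2% galactose assay medium, pH 6.0. Same strain lacking NS1 served as positive control.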
Pf growth 48h – inhibits P. falciparum growth in the first generation, 48 h | P. falciparum luciferase growth in erythrocytes, 48 h | Potency, µM (titrated, usually from 28.7 µM), without a hit: at the highest dose activity change, negative = inhibition, actives largely listed as inhibitors | hit rate 5.9% among 310,000 | AID 504832; also: potency is read from the fitted curve at half-maximal effect; % is scaled to controls: 0 for no effect and ±100 for the full control effect
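Erythrocytes infected with P. falciparum carrying an integrated firefly luciferase reporter (2% hematocrit, 0.1% parasitemia final) were exposed to compounds in RPMI 1640 with 0.5% Albumax at 37 C, 5% CO2. Growth inhibition was scored as reduced luminescence.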
Cycloheximide cs – counter-screen hit for Shiga toxin inhibitors, cycloheximide. cell reporter, cycloheximide protein synthesis inhibition counterscreen. max response, %. hit rate 12% among 300,000; in the data active = max response mostly above about 13%, no sharp cut-off; inactive = mostly below about 14%; also: read at 38.3 µM for the half of the compounds with a filed dose; 0% is about no effect
* marks the source's active call; other numbers are inactive results; [ ] = dose if it differs, or a comment. Unless noted, calls follow the shape of the dose curve; as a rule, active = well fitted inhibition curve with a large enough effect; inconclusive = small, poorly fitted or top-dose-only effect, or another doubt; inactive = no such curve, though single readings can be large or run the other way.

What do the screens show for `O=C(O)CC1S/C(=N/N=C/c2ccccn2)NC1=O` (configuration not stated)?
SARS PLP yeast: 18%; Pf growth 96h: inconclusive; Shiga toxin inh: -4; NS1 inh: -2%; Pf growth 48h: 5.2µM*; Cycloheximide cs: 2

Results for C=C(C)CNC(=S)N1CCNC(=O)C1CC(=O)OC (configuration not stated) ?
SARS PLP yeast: 9%; Pf growth 96h: 15%; Shiga toxin inh: 12; NS1 inh: 23%; Pf growth 48h: 1%; Cycloheximide cs: 0

Results for COc1ccc(/C=N/NC(=O)c2cccc(C(=O)N/N=C/c3ccc(OC)c(OC)c3)n2)cc1OC ?
SARS PLP yeast: -1%; Pf growth 96h: 1%; Shiga toxin inh: -5; NS1 inh: 1%; Pf growth 48h: -6%; Cycloheximide cs: -3

Results for Cc1ccccc1-n1ncc2c(SCC(=O)NCc3cccs3)ncnc21 ?
SARS PLP yeast: 0%; Pf growth 96h: 5.2µM*; Shiga toxin inh: 19; NS1 inh: inconclusive; Pf growth 48h: -27%; Cycloheximide cs: 13

How did Cc1ccc(NP(=O)(Nc2ccc(C)cc2)Oc2ccccc2)cc1 do in these assays?
SARS PLP yeast: -5%; Pf growth 96h: -29%; Shiga toxin inh: 20; Pf growth 48h: 208%; Cycloheximide cs: 24*

How did COc1ccc(NC(=O)NC2CCCCCCC2)c(OC)c1 do in these assays?
SARS PLP yeast: 1%; Pf growth 96h: inconclusive; Shiga toxin inh: 45*; NS1 inh: -14%; Pf growth 48h: -3%; Cycloheximide cs: 30*

How did O=C1CCN(C(=O)CCCn2c(=O)oc3ccccc32)CC1 do in these assays?
SARS PLP yeast: 3%; Pf growth 96h: 5%; Shiga toxin inh: 30; Pf growth 48h: 207%; Cycloheximide cs: -4

What do the screens show for `OCCCN1CCN(CCOc2ccccc2-c2ccccc2)CC1`?
SARS PLP yeast: -6%; Pf growth 96h: 10µM*; Shiga toxin inh: 9; NS1 inh: 1%; Pf growth 48h: inconclusive; Cycloheximide cs: 1

Results for CCCCCn1c(-c2ccco2)nc2nc3ccccc3nc21 ?
SARS PLP yeast: -18%; Pf growth 96h: inconclusive; Shiga toxin inh: -20; NS1 inh: -81%; Pf growth 48h: inconclusive; Cycloheximide cs: 9.2*

What do the screens show for `CC(=O)c1ccc(OCc2cc(C(=O)N3CCC(c4ccncc4)CC3)no2)cc1`?
SARS PLP yeast: -15%; Pf growth 96h: 4%; Shiga toxin inh: 23; NS1 inh: -11%; Pf growth 48h: 3%; Cycloheximide cs: 8

What do the screens show for `COc1ccc(C#Cc2ccc3c(=O)c4ccccc4n(C)c3c2)cc1`?
SARS PLP yeast: -1%; Pf growth 96h: 8.3µM*; Shiga toxin inh: 17; NS1 inh: 18%; Pf growth 48h: -41%; Cycloheximide cs: 4

Results for O=C(Nc1ccc(F)c(Cl)c1)c1nsc(Cl)c1Cl ?
SARS PLP yeast: 0%; Pf growth 96h: 274%; Shiga toxin inh: 82*; NS1 inh: -4%; Pf growth 48h: 342%; Cycloheximide cs: 47*

What do the screens show for `O=C(NCCc1ccccc1)c1ccc2nc(-c3ccco3)c(-c3ccco3)nc2c1`?
SARS PLP yeast: -3%; Pf growth 96h: -14%; Shiga toxin inh: 1; NS1 inh: 14µM*; Cycloheximide cs: -2

Results for COc1ccc(S(=O)(=O)N2CCCCC2)cc1NC(=O)Cc1cccc(C(F)(F)F)c1 ?
SARS PLP yeast: 3%; Pf growth 96h: 0%; Pf growth 48h: inconclusive

What do the screens show for `Cc1ccc(S(=O)(=O)Oc2ccc3ccc(O)cc3c2)cc1`?
SARS PLP yeast: -4%; Pf growth 96h: -2%; NS1 inh: -11%; Pf growth 48h: 18%; Cycloheximide cs: 29*

How did Cc1ccnc(NC(=O)CCC(=O)c2cccs2)c1 do in these assays?
SARS PLP yeast: -4%; Pf growth 96h: 30%; Pf growth 48h: 16%

Results for COC(=O)c1ccc(NC(=O)CNCc2ccncc2)cc1 ?
SARS PLP yeast: -14%; Pf growth 96h: 35%; Shiga toxin inh: -15; NS1 inh: -21%; Pf growth 48h: 21%; Cycloheximide cs: 1

Results for Cc1cc(C)c(CN2CCC(N3CCC(C(=O)NCC4CCCO4)CC3)CC2)cc1C (configuration not stated) ?
SARS PLP yeast: 1%; Pf growth 96h: inconclusive; Shiga toxin inh: -7; NS1 inh: 4%; Pf growth 48h: inconclusive; Cycloheximide cs: -1

Results for CC(=O)c1c(C)[nH]c(C(=O)Nc2ccc(C)c(C)c2)c1C ?
SARS PLP yeast: -10%; Pf growth 96h: 27%; Shiga toxin inh: 65*; NS1 inh: 3%; Cycloheximide cs: 36*

What do the screens show for `Cc1nc2ccccc2n1/N=C/c1ccc([N+](=O)[O-])s1`?
SARS PLP yeast: -30%; Pf growth 96h: 4.1µM*; Shiga toxin inh: 12; NS1 inh: -35%; Pf growth 48h: 4.1µM*; Cycloheximide cs: 2

How did O=C(c1ccco1)N1CCN(C(c2ccc(Cl)cc2)c2nnnn2Cc2ccccc2)CC1 (configuration not stated) do in these assays?
SARS PLP yeast: 18%; Pf growth 96h: 10µM*; Shiga toxin inh: 15; NS1 inh: 6%[9.22 µM]; Pf growth 48h: 12µM*; Cycloheximide cs: 13*

What do the screens show for `Cn1nc(C(=O)Nc2ccc3c(c2)OCCO3)cc1C(=O)O`?
SARS PLP yeast: -2%; Pf growth 96h: 44%; Shiga toxin inh: 19; NS1 inh: 7%; Pf growth 48h: 75%; Cycloheximide cs: 20*

What do the screens show for `CN(CCC#N)C(=O)CSc1ncnc2sc(-c3ccccc3)cc12`?
SARS PLP yeast: 1%; Pf growth 96h: inconclusive; Shiga toxin inh: 62*; NS1 inh: -9%; Pf growth 48h: -2%; Cycloheximide cs: 31*

What do the screens show for `O=C(Nc1cc2c(cc1Cl)OCCCO2)c1ccccc1`?
SARS PLP yeast: -9%; Shiga toxin inh: 99*; NS1 inh: -4%; Pf growth 48h: 138%; Cycloheximide cs: 31*

What do the screens show for `CNC(=O)c1c(NC(=O)c2cc(-c3cc(C)c(C)cc3O)n[nH]2)sc2c1CCCC2`?
SARS PLP yeast: -2%; Pf growth 96h: inconclusive; Shiga toxin inh: -2; NS1 inh: 3%; Pf growth 48h: 0%; Cycloheximide cs: -4

How did CCC(NC(=O)Nc1ncccc1C)(C(F)(F)F)C(F)(F)F do in these assays?
SARS PLP yeast: 0%; Pf growth 96h: 11%; Shiga toxin inh: 37; NS1 inh: -12%; Pf growth 48h: 6%; Cycloheximide cs: -2

What do the screens show for `COc1ccc(OC)c2sc(N3CCN(C(=O)c4ccc5ncsc5c4)CC3)nc12`?
SARS PLP yeast: 5%; Pf growth 96h: inconclusive; Pf growth 48h: 12µM*

How did CCOC(=O)CNC(=O)CSc1nnc(NC(=O)c2ccc(C)cc2)s1 do in these assays?
SARS PLP yeast: 8%; Pf growth 96h: 235%; Shiga toxin inh: -13; Pf growth 48h: 156%; Cycloheximide cs: -5

What do the screens show for `COc1ccc(-n2ncc3c(NCc4ccccn4)ncnc32)cc1`?
SARS PLP yeast: -11%; Shiga toxin inh: 90*; NS1 inh: -1%; Pf growth 48h: 136%; Cycloheximide cs: 50*

Compound activity (PubChem)
